Data: PubChem BioAssay (NCI)
Values joined by “and” are separate entries in the source; they are usually repeats but may differ in a detail not shown here. Equal values may be shown once. About 79,000 compounds went through this panel and 15% of them were active in at least one assay; those are over-represented in the sample as a whole. Active and inactive are the calls of the source. No stated cut-off is given here; in the data, active means growth inhibition above about 70%; inactive means the rest. *1 amine or outer side, *2 acyl side, *3 side chain or, on linkers, in order; H or OH if unused. Where a SMILES comes first, the peptide text is derived from it. Bridges are numbered along the chain shown (N, C = ends). Roman numbers before positions name the chains, in order. [ ]: non-standard residue; d: D form. The star is where a group is joined. Actinocin(9to1) = Cc1c2oc3c(C)ccc(C(=O)[*:1])c3nc-2c(C(=O)[*:2])c(N)c1=O; Fmoc = O=C(OCC1c2ccccc2-c2ccccc21)*; NMeY = CN[CH](Cc1ccc(O)cc1)C(=O)O; Boc = CC(C)(C)OC(=O)*; OtBu = CC(C)(C)O*; Sar = CNCC(=O)O

Experiments:
[1] = NCI Yeast Anticancer Drug Screen. Data for the rad50 strain (AID 155);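 further: 0% = growth of vehicle-only cultures of the same strain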; conditions: S. cerevisiae rad50 strain growth inhibition; at 50.0 µM; active compounds read high
Summary of the method: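 Yeast carrying a defined DNA repair defect were exposed to test compounds, and growth was compared with vehicle-treated controls to give percent inhibition.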

[2] = NCI Yeast Anticancer Drug Screen. Data for the mec2-1 strain (AID 157); conditions: S. cerevisiae mec2-1 strain, at 50.0 µM, active compounds read high
Summary of the method: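 Test agents were screened against the mec2-1 yeast strain, with defined DNA repair or cell cycle alteration. Growth was scored as inhibition against vehicle-only controls.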

[3] = NCI Yeast Anticancer Drug Screen. Data for the sgs1 mgt1 strain (AID 161);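 further: 0% = growth of cultures given vehicle only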; conditions: S. cerevisiae sgs1 mgt1 strain, at 50.0 µM, active compounds read high
Summary of the method: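 Test agents were incubated with a DNA-repair-mutant yeast strain. Growth was then read and compared against vehicle-treated controls.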

[4] = NCI Yeast Anticancer Drug Screen. Data for the cln2 rad14 strain (AID 165);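 further: 0% = growth equal to vehicle treated cultures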; conditions: S. cerevisiae cln2 rad14 strain, at 50.0 µM, active compounds read high
Summary of the method: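 Growth of compound-exposed yeast (cln2 rad14 genotype) measured and expressed as inhibition relative to vehicle.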

[5] = NCI Yeast Anticancer Drug Screen. Data for the bub3 strain (AID 167); conditions: S. cerevisiae bub3 mutant strain, at 50.0 µM, active compounds read high
Summary of the method: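 Compounds were applied to a genetically altered yeast strain carrying a cell-cycle control defect. Growth inhibition was scored against vehicle-treated controls.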

[6] = NCI Yeast Anticancer Drug Screen. Data for the mlh1 rad18 strain (AID 175); conditions: S. cerevisiae mlh1 rad18 strain growth inhibition; at 50.0 µM; active compounds read high
Summary of the method: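 In this whole-cell yeast screen, a strain with altered DNA damage repair is challenged with compound, and its growth is measured against matched vehicle-treated controls.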

Measured: growth inhibition

Cc1c2oc3c(C)ccc(C(=O)NC4C(=O)NC(C(C)C)C(=O)N5CCCC5C(=O)N(C)CC(=O)N(C)C(Cc5ccc(O)cc5)C(=O)OC4C)c3nc-2c(C(=O)NC2C(=O)NC(C(C)C)C(=O)N3CCCC3C(=O)N(C)CC(=O)N(C)C(Cc3ccc(O)cc3)C(=O)OC2C)c(N)c1=O (stereo not drawn) (I: TVP[Sar][NMeY] / II: TVP[Sar][NMeY]; ester I:1-I:C, II:1-II:C; linker I:N-II:N via Actinocin(9to1); configuration not given here)
inactive: [1] -11.3% and -12.8% | [2] 0.3% and 1.3% | [3] -3.65% and -1.8% | [4] 4.7% and 26.5% | [5] -8.7% and 0.35% | [6] -25.1% and -32.2%

C[S+](C)C
inactive: [1] -5.65% and -0.05% | [2] -7.25% and -2.1% | [3] -2.9% and -2% | [4] 9.1% and -10% | [5] 4.4% and -7.1% | [6] -18.4% and 12.5%

COc1ccc(-c2nc(SC3OC(COC(C)=O)C(OC(C)=O)C(OC(C)=O)C3OC(C)=O)n(C3OC(COC(C)=O)C(OC(C)=O)C(OC(C)=O)C3OC(C)=O)c(=O)c2C#N)cc1 (stereo not drawn)
inactive: [1] 11.2% and -3.9% | [2] 8.85% and -1% | [3] 22.4% and 18.1% | [4] -6.15% and -19.5% | [5] 3.35% and 14.9% | [6] -12.7% and -3.55%

CC(=O)Nc1ccccc1Cl
inactive: [1] 31.6% and 6% | [2] 6.7% and -9.05% | [3] 14.2% and -20.4% | [4] 24.9% and -20.1% | [5] 20.2% and -15.1% | [6] -11.4% and 21.4%

CN(C)C=C(S(C)(=O)=O)S(C)(=O)=O
inactive: [1] 10.2% and -24.7% | [2] -2.05% and -9.9% | [3] 20.1% and -9.85% | [4] -17.5% and 4.25% | [5] 5.8% and 14.9% | [6] 9.1% and -14.8%

O=C(O)c1cc(O)c(O)c(O)c1
inactive: [1] 5.3% and 1.55% | [2] -12.6% and -7.9% | [3] 2.2% and 15.6% | [4] 15.6% and -9.5% | [5] 2.25% and 2.85% | [6] 5.8% and 3%

C=CC/C(=N\OS(=O)(=O)O)SC1OC(CO)C(O)C(O)C1O (stereo not drawn)
inactive: [1] 2.2% and 4.75% | [2] -30.6% and -21.5% | [3] -0.75% and -20.6% | [4] 13.4% and 7.4% | [5] -14% and -30.2% | [6] -14.9% and -10.7%

Cc1ccc(S(=O)(=O)N(C)c2ccccc2)cc1
inactive: [1] -18.6% and -3.7% | [2] -50.7% and -1.25% | [3] -0.55% and 10.2% | [4] 1.2% and -25.4% | [5] 11.8% and 16.3% | [6] -10% and 9.95%

CSCCC(NC(=O)CN)C(=O)O (stereo not drawn)
inactive: [1] 8.7% and -6.35% | [2] -14.6% and -11.8% | [3] 3% and -2.45% | [4] 14.4% and 0.15% | [5] -7.15% and -13.8% | [6] 5.35% and -7.05%

Cc1ccc(C(C)CCCO)cc1 (stereo not drawn)
inactive: [1] -11.6% and 6.8% | [2] -15.4% and -21.8% | [3] -16.8% and -6.55% | [4] -6.55% and -2.3% | [5] -22.2% and -6.35% | [6] -23.9% and -25.9%

CC(=O)NC(Cc1ccccc1)C(=O)O (stereo not drawn)
inactive: [1] 11.1% and -7.55% | [2] -3% and -7.6% | [3] 15.7% and 4.25% | [4] 6.3% and -52.9% | [5] 6.25% and -14.1% | [6] -18.3% and -27.1%

CC(=O)OCC1OC(n2c(=S)n(-c3ccccc3)c(=O)c3cc(Br)ccc32)C(OC(C)=O)C(OC(C)=O)C1OC(C)=O (stereo not drawn)
inactive: [1] 4.85% and -36.2% | [2] -1.9% and -27.9% | [3] 1.4% and -26.9% | [4] 5.25% and 15.2% | [5] -14.6% and -0.3% | [6] 12.5% and -19.2%

O=C(O)C(O)C(O)C(O)C(=O)CO (stereo not drawn)
inactive: [1] -2.25% and -13.1% | [2] -27.3% and -1.05% | [3] -4.9% and -10.4% | [4] -32.6% and -40.5% | [5] -16.9% and -42.5% | [6] -19.2% and 13.7%

Cc1ccc2c(c1)P(=O)(O)c1cc(C)ccc1S2(=O)=O
inactive: [1] -0.75% and 4.5% | [2] 11.2% and -2.65% | [3] 6.75% and -4.1% | [4] -1.1% and -1.2% | [5] 0.45% and -9.3% | [6] -1.1% and -0.2%

CC(C)(C)OC(=O)CCC(NC(=O)OCC1c2ccccc2-c2ccccc21)C(=O)NC(Cc1c[nH]c2ccccc12)C(=O)NC(CCCCNC(=O)OC(C)(C)C)C(=O)N1CCCC1C(=O)NCC(N)=O (stereo not drawn) (Fmoc-E(OtBu)WK(Boc)PG-NH2; configuration not given here)
inactive: [1] -24.2% and -27.9% | [2] -23.1% and -22.1% | [3] -12.7% and -17% | [4] 5.7% and 12.8% | [5] -16.6% and -4.35% | [6] -17.8% and -22.2%

CC(=O)OC1OC(C)C(OC(C)=O)C(OC(C)=O)C1OC(C)=O (stereo not drawn)
inactive: [1] 6.8% and 1.65% | [2] -4.1% and 1.8% | [3] -5.85% and 11.7% | [4] -0.15% and 4.05% | [5] 4.5% and -4.2% | [6] -15.6% and 10.3%

COC1C(O)C(O)C(O)C(O)C1O (stereo not drawn)
inactive: [1] 0.95% and -11.2% | [2] -4.8% and -13.4% | [3] -0.35% and -18.1% | [4] 21.2% and 9.9% | [5] -3.1% and -31.4% | [6] -0.45% and -15.6%

CCOC(=O)CNC(=O)c1ccccc1
inactive: [1] 3.7% and -12.2% | [2] -7% and -36.4% | [3] -9.55% and -7.05% | [4] -8% and -13.8% | [5] -2.35% and 27.1% | [6] -1% and -4.65%
